Vaccinia mCherry – vaccinia inhibition (mCherry reporter) | Potency, µM (highest dose often 36.5 µM), hits mostly inhibitors | 0.63% of 310,000 active | Vaccinia virus mCherry reporter infection, fluorescence; calls by dose curve; tested in A549 cells; note: nearly all actives have a fitted effect of over 35% in size
FMDV antiviral – antivirals against foot and mouth disease virus | FMDV antiviral cell-based qHTS | Potency, µM (highest dose often 57.9 µM), most hits filed as inhibitors | 1.2% of 410,000 active; calls by dose curve; tested in HEK293T cells; note: read-out not given here; nearly all actives have a fitted effect of over 45% in size
VACV Venus inh – vaccinia inhibition (Venus reporter) | AID 720580 | Vaccinia virus Venus reporter expression, fluorescence | Potency, µM (top dose mostly 36.5 µM), hits mostly inhibitors | 0.46% of 330,000 active; calls by dose curve; tested in A549 cells; note: nearly all actives have a fitted effect of over 30% in size
Marburg entry inh – Marburg virus entry inhibition; Marburg virus pseudotyped entry inhibition, cell reporter; Potency, µM (doses to about 37.8 µM), usual class: inhibitors; 1.8% of 300,000 active; AID 540276; calls by dose curve; tested in HEK293 cells
Lassa entry inh – inhibitors of Lassa virus binding or cell entry. Lassa virus pseudotype entry inhibition, cell reporter. Potency, µM (highest dose often 37.9 µM), usual class: inhibitors. 1.2% of 300,000 active. AID 540256; calls by dose curve; tested in HEK293 cells; note: nearly all actives have a fitted effect of over 50% in size
Each line names hits and unclear results; the compound was inactive in the other large screens. Sampled rows, rich in hits. Any-hit rate of the full collection: about 3.2%.

COC(C(=O)C(O)C(C)O)C1Cc2cc3cc(OC4CC(OC5CC(O)C(O)C(C)O5)C(O)C(C)O4)c(C)c(O)c3c(O)c2C(=O)C1OC1CC(OC2CC(OC3CC(C)(O)C(O)C(C)O3)C(O)C(C)O2)C(O)C(C)O1 (configuration not stated)	Vaccinia mCherry 0.282µM, VACV Venus inh 0.282µM (no result: FMDV antiviral, Marburg entry inh, Lassa entry inh)
CCc1ccc(S(=O)(=O)NCc2nc(N3CCCC3)c3cccc(C)c3n2)cc1	none (no result: Marburg entry inh, Lassa entry inh)
C/C(=N\NC(=O)c1ccccc1Cl)c1ccccn1	Vaccinia mCherry inconclusive, VACV Venus inh inconclusive (no result: Marburg entry inh, Lassa entry inh)
CCn1c(-c2cccc(OC)c2)nc2cc(NC(C)=O)cc(C(=O)N(C)CC3COCCO3)c21 (configuration not stated)	none (no result: Marburg entry inh, Lassa entry inh)
CCN1/C(=C/c2ccc3cc(C)ccc3[n+]2CC)Sc2ccccc21	FMDV antiviral 20µM, Marburg entry inh 1.03µM, Lassa entry inh 5.17µM (no result: Vaccinia mCherry, VACV Venus inh)
Cc1ccc(S(=O)(=O)N[C@H]2COC(=O)[C@@H](C)COC(=O)C/C=C\[C@H]2C)cc1	none (no result: Vaccinia mCherry, FMDV antiviral, VACV Venus inh, Lassa entry inh)
FC(F)(F)c1cnc(-c2cc3c(c(OCC4CCCO4)c2)OCCN(Cc2cccn2-c2nccs2)C3)c(Cl)c1 (configuration not stated)	none (no result: Marburg entry inh, Lassa entry inh)
COc1ccc(COc2cc(-c3cccc(OC)c3)nc3ccc(NC(=O)c4ccc(OC)cc4)cc23)cc1	FMDV antiviral inconclusive, Marburg entry inh inconclusive, Lassa entry inh inconclusive
Cc1ccc(CNC(=O)c2nnc(Cc3cccc(F)c3)o2)cc1	none (no result: Marburg entry inh)
CN(C)CCN(C)Cc1ccccc1Sc1cccc2ccccc12	Vaccinia mCherry 13µM, FMDV antiviral inconclusive, VACV Venus inh inconclusive, Marburg entry inh inconclusive, Lassa entry inh inconclusive
Cc1ccc(Nc2nc3ccccc3s2)c(C)c1	Vaccinia mCherry inconclusive, Marburg entry inh 8.2µM, Lassa entry inh 10µM
CC1=C(c2ccc(C)cc2)S(=O)(=O)N(Cc2ccc(C(=O)Nc3ccc(F)cc3C)cc2)C1=O	FMDV antiviral inconclusive, Lassa entry inh inconclusive (no result: Marburg entry inh)
CCN=C1S/C(=C\c2cn(CC)c3ccccc23)C(=O)N1CC	Lassa entry inh inconclusive
CCOc1ccc(CCNC(=O)c2cc3sccc3n2CC)cc1OCC	FMDV antiviral inconclusive, Marburg entry inh inconclusive, Lassa entry inh 15µM
COc1ccc(CCn2c(C)cc(C(=O)CSc3nnc(N)s3)c2C)cc1	FMDV antiviral 28µM, Marburg entry inh inconclusive, Lassa entry inh inconclusive
Cc1ccccc1OCCC(=O)Nc1ccc2c(C)cc(=O)oc2c1	none
Clc1ccc(Cn2ncc3c(NCCN4CCOCC4)ncnc32)cc1	FMDV antiviral inconclusive, VACV Venus inh inconclusive (no result: Vaccinia mCherry)
CCCCCCCCCCCCCCCC[n+]1ccc(CC(O)c2c(C)[nH]c3ccccc23)c2ccccc21 (configuration not stated)	none (no result: FMDV antiviral, Marburg entry inh, Lassa entry inh)
COc1cccc2[nH]c3c(N4CCc5ccccc5C4)ncnc3c12	Vaccinia mCherry inconclusive, FMDV antiviral inconclusive, Lassa entry inh inconclusive
COc1ccc(CC(=O)Nc2cccc(-c3csc(C)n3)c2)cc1	FMDV antiviral inconclusive, Marburg entry inh inconclusive, Lassa entry inh inconclusive (no result: Vaccinia mCherry)
CCCCN(C)CC(O)Cn1cc(/C=C/C(=O)c2ccc(Br)cc2)c2ccccc21 (configuration not stated)	Marburg entry inh inconclusive, Lassa entry inh inconclusive
CCCC[n+]1c2ccccc2cc2ccccc21	FMDV antiviral 28.2µM, VACV Venus inh inconclusive (no result: Marburg entry inh, Lassa entry inh)
COc1ccc2c(c1)CO[C@H]([C@H](O)CO)[C@H]2C=CC#Cc1ccc(C(C)(C)C)cc1	none (no result: Vaccinia mCherry, FMDV antiviral, VACV Venus inh, Lassa entry inh)
S=c1nc[nH]c2c1ncn2C1CCCO1 (configuration not stated)	Vaccinia mCherry 11.2µM, VACV Venus inh inconclusive, Marburg entry inh inconclusive, Lassa entry inh inconclusive
COc1ccc(CNC(=O)c2sc3nc4n(c(=O)c3c2C)CCCCC4)cc1	FMDV antiviral 22.4µM (no result: Marburg entry inh)
Cc1ccc(C)c(N2CCN(CCCNC(=O)c3ccc4nc(N5CCCCC5)sc4c3)CC2)c1	Vaccinia mCherry inconclusive, VACV Venus inh inconclusive, Marburg entry inh inconclusive, Lassa entry inh inconclusive
COc1ccc2nc3cc(Cl)ccc3c(Nc3cc(C(C)C)c(O)cc3C)c2c1	Vaccinia mCherry inconclusive, FMDV antiviral inconclusive, VACV Venus inh inconclusive, Marburg entry inh 11.2µM, Lassa entry inh inconclusive
CCCCN(C)CC(O)Cn1cc(/C=C/C(=O)c2ccc(OC)c(OC)c2)c2ccccc21 (configuration not stated)	Vaccinia mCherry inconclusive, Marburg entry inh 4.47µM, Lassa entry inh inconclusive
Cc1c(C(=O)NCC(c2ccco2)N2CCCC2)sc2ccccc12 (configuration not stated)	Marburg entry inh 11µM
O=C(Nc1ncc(Cc2cccc(C(F)(F)F)c2)s1)c1ccc(-c2cccc([N+](=O)[O-])c2)o1	Vaccinia mCherry inconclusive, Marburg entry inh 16µM, Lassa entry inh inconclusive
CC(C)c1ccc2c(c1)C(N1CCN(C)CC1)Cc1cccnc1S2 (configuration not stated)	Marburg entry inh 11.2µM
O=C1OC(c2cccc(Cl)c2)N=C2C1C=NN2c1ccccc1 (configuration not stated)	none (no result: Vaccinia mCherry, FMDV antiviral, VACV Venus inh, Lassa entry inh)
COCCCNCCOc1ccc(C(C)(C)c2ccccc2)cc1	Marburg entry inh 16µM, Lassa entry inh inconclusive
COc1cccc(N(CC(=O)NC2CC3CCC2C3)S(=O)(=O)c2ccccc2)c1 (configuration not stated)	Marburg entry inh inconclusive
O=C(CSc1nccn1Cc1ccc(F)cc1)NCc1ccco1	Lassa entry inh inconclusive (no result: Marburg entry inh)
COC(=O)[C@@H]1CCCN1Cc1ccc2c(c1)CN(Cc1cccn1-c1ncccn1)CCO2	FMDV antiviral inconclusive (no result: Marburg entry inh, Lassa entry inh)
CCN(CC)CCn1c(=N)n(CC(O)COc2ccccc2C)c2ccccc21 (configuration not stated)	Vaccinia mCherry inconclusive, VACV Venus inh inconclusive, Marburg entry inh 3.2µM, Lassa entry inh inconclusive
O=C(O)CC(NS(=O)(=O)c1ccc(Cl)s1)c1ccccc1 (configuration not stated)	Lassa entry inh inconclusive (no result: Marburg entry inh)
Cc1cccc(C)c1-n1ncc(C(=O)N2CCN(c3ccccc3)CC2)c1C1CCN(C(=O)OC(C)(C)C)CC1	FMDV antiviral inconclusive, Lassa entry inh inconclusive (no result: Marburg entry inh)
O=c1c(-c2cccs2)nc2cncnc2n1Cc1ccccc1	none (no result: Vaccinia mCherry, VACV Venus inh, Marburg entry inh, Lassa entry inh)
O=C(N/N=C/c1ccc(O)cc1)c1cc(-c2ccc3c(c2)OCO3)n[nH]1	Vaccinia mCherry inconclusive, Marburg entry inh 7.94µM, Lassa entry inh inconclusive
CCC(C)N1C(=O)/C(=C\c2cc3c4c(c2)CCCN4CCC3)C(=O)NC1=S (configuration not stated)	FMDV antiviral 31.6µM
CSc1nsc(SCc2cnc(C)nc2N)n1	Vaccinia mCherry 22µM, VACV Venus inh inconclusive
C1=CN2CC=Cc3cc(/C=C/c4ccnc5ccccc45)cc(c32)C1	none (no result: FMDV antiviral, Marburg entry inh, Lassa entry inh)
CN1CCN(S(=O)(=O)c2ccc(N(C)Cc3ccc(C(F)(F)F)cc3)c([N+](=O)[O-])c2)CC1	FMDV antiviral inconclusive, VACV Venus inh inconclusive, Marburg entry inh 10µM, Lassa entry inh inconclusive
CCN1CCN(c2cc(N3CCc4ccccc4C3)c(F)cc2[N+](=O)[O-])CC1	VACV Venus inh inconclusive, Marburg entry inh 14µM, Lassa entry inh inconclusive
CCOC(=O)N/N=C/c1c(C)nn(-c2cccc(C(F)(F)F)c2)c1Cl	Vaccinia mCherry inconclusive, FMDV antiviral inconclusive, VACV Venus inh inconclusive, Marburg entry inh inconclusive, Lassa entry inh 7.08µM
CC1(C)Cc2ccccc2C(c2cc3ccccc3oc2=O)=N1	VACV Venus inh inconclusive (no result: Vaccinia mCherry)
CC(C)S(=O)(=O)c1oc(-c2cccs2)nc1S(=O)(=O)c1ccc(F)cc1	FMDV antiviral 22.4µM, Marburg entry inh inconclusive, Lassa entry inh inconclusive
C[C@@H]1CN(Cc2ccc3c(c2)CN(Cc2cccc4cccnc24)CCO3)C[C@H](C)O1	none (no result: Marburg entry inh, Lassa entry inh)
O=C(Nc1ccccc1Br)C1CC(=O)N(c2ccc3c4c(cccc24)CC3)C1 (configuration not stated)	Marburg entry inh 10µM, Lassa entry inh inconclusive
CC(=NNC(=S)Nc1cccc(C)c1)c1ccccn1	Vaccinia mCherry 2µM, VACV Venus inh inconclusive, Marburg entry inh inconclusive, Lassa entry inh inconclusive
Cc1coc2c1C(=O)C(=O)c1c-2ccc2c(C)cccc12	Vaccinia mCherry inconclusive, FMDV antiviral inconclusive, VACV Venus inh 7.1µM (no result: Marburg entry inh, Lassa entry inh)

Assay outcomes: PubChem BioAssay, National Center for Advancing Translational Sciences (NCATS)
